From PubChem BioAssay
Compounds with a hit are over-represented: about 19% of the library has one in this group of screens.
MCF10A rereplic: DNA re-replication induction in MCF 10a cells. MCF 10A DNA re-replication, Hoechst nuclear intensity, 48 h. Potency, µM (titrated, usually from 46.1 µM), without a hit: at the highest dose activity, positive = re-replication, actives largely listed as activators. 350,000 compounds, 2.9% hits. AID 624296; also: potency is read from the fitted curve at half-maximal effect; % of control where 0% means no effect; nearly all actives have a fitted effect of over 50% in size
IL1B secr inh: inhibitors of inflammasome signaling (IL-1 beta secretion). activity change, % at 57.5 µM. 360,000 compounds, 4.7% hits. THP-1 LPS/ATP IL-1B secretion, AlphaLISA, 16 h; active compounds read low; in the data active = activity change below about -50%; inconclusive = mostly about -30% to -49%; also: % is scaled to controls: 0 for no effect and ±100 for the full control effect
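Secreted IL-1B measured by AlphaLISA bead assay after 16 h compound exposure of THP-1 cells; compounds (final up to 57.5 uM) added 1 h before LPS (250 ng/mL) and ATP (1.25 mM) stimulation; lower signal means less secretion.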
Chronic BCR inh: inhibitors of chronic active B-cell receptor signaling; ABC-DLBCL IkBa-CBG/CBR reporter, luminescence ratio, 4 h; Potency, µM (highest dose often 46.1 µM), for inactives: at the top dose activity change, negative = inhibition, most hits filed as inhibitors; 340,000 compounds, 0.05% hits; AID 493014; active = well fitted inhibition curve with a large enough effect in the signal ratio, with a control signal flat, not every such curve was filed as active; inconclusive = small, poorly fitted or top-dose-only effect, or effect the other way, or a change in a side signal; the % refers to the signal ratio;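 also: potency is read from the fitted curve at half-maximal effect; plate controls were basal doxycycline-induced cells for no effect and cells given 10 µM MG132 for full effect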
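TMD8 human ABC-DLBCL cells with doxycycline-inducible IκBα–green luciferase fusion and unfused red luciferase, in 0.5% FBS medium; compounds up to 46 uM, 4 h at 37C. Green/red luminescence ratio, filter-overlap corrected, fitted to concentration-response curves.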
TDP1 cell CPT: DT40-hTDP1 cell growth loss with CPT. Potency, µM (highest dose often 46.2 µM), for inactives: top-dose activity change, negative = growth inhibition, most hits filed as inhibitors. 420,000 compounds, 12% hits. chicken DT40 Tdp1-/-;hTDP1 cells + 20 nM CPT, ATP luminescence, 48 h; also: potency is read from the fitted curve at half-maximal effect; % is scaled to controls: 0 for no effect and ±100 for the full control effect; nearly all actives have a fitted effect of over 55% in size
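Chicken DT40 Tdp1-/- cells stably complemented with human TDP1 were seeded at 400 cells/well in medium containing 20 nM camptothecin, exposed to pin-transferred compounds, and grown at 37 °C for at least 48 hr. Viability was read as ATP luminescence.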
SW480 rerep: inducers of DNA re-replication in SW480 colon cancer cells | SW480 DNA re-replication, Hoechst DNA content imaging, 48 h | Potency, µM (series often up to 46.1 µM), for the others: at the highest dose re-replication activation, actives largely listed as activators | 340,000 compounds, 1.8% hits | AID 624297; also: potency is read from the fitted curve at half-maximal effect; % of control where 0% means no effect; nearly all actives have a fitted effect of over 55% in size
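Quantitative HTS format with DMSO vehicle controls; 48 hr drug incubation at 37 C, then 40 min Hoechst staining and scanning imager measurement at 405 nm excitation.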
TDP1 cell noCPT: qHTS for Inhibitors of human tyrosyl-DNA phosphodiesterase 1 (TDP1): qHTS in cells in absence of CPT. DT40 Tdp1-/- hTDP1 cells, no CPT, ATP luminescence, 48 h. Potency, µM (highest dose often 46.2 µM), without a hit: at the highest dose activity change, negative = growth inhibition, most hits filed as inhibitors. 420,000 compounds, 15% hits. AID 686978, 2013; also: potency is read from the fitted curve at half-maximal effect; % is scaled to controls: 0 for no effect and ±100 for the full control effect; nearly all actives have a fitted effect of over 55% in size
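A cellular qHTS used chicken DT40 cells lacking endogenous Tdp1 but carrying stably transfected human TDP1. Compounds were applied without camptothecin, and cell growth kinetics were judged by ATP-dependent luminescence after ≥48 hr.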
* marks the source's active call; other numbers are inactive results; ? = inconclusive; . = no result shown; [ ] = another dose, or the depositor's remark. Unless noted, calls follow the shape of the dose curve; as a rule, active = well fitted curve in the direction sought with a large enough effect; inconclusive = small, poorly fitted or top-dose-only effect, or another doubt; inactive = no such curve, though single readings can be large; an effect the other way counts as inactive or inconclusive.

SMILES	MCF10A rereplic	IL1B secr inh	Chronic BCR inh	TDP1 cell CPT	SW480 rerep	TDP1 cell noCPT
CC1Cc2ccccc2N1C(=O)c1nn(C)cc1Br (configuration not stated)	2%	0	-5%	-8%	2%	-18%
O=C(NCc1ccccc1)[C@@H]1CCCN1C(=O)[C@@H]1CCCN1C(=O)c1cccc2ccccc12	.	-16	.	?	.	?
O=C(NCc1ccccc1)C1=C[C@@H](c2ccc3c(c2)OCO3)C[C@@H](OCc2ccc(CO)cc2)O1	7%	-25	.	?	2%	?
O=c1c2oc3nc4c(cc3c2ncn1CCCc1ccccc1)CCCC4	5%	-53*	?	?	-15%	?
CC1C(=O)N(Cc2cn(CCC3OCCO3)nn2)CCS(=O)(=O)N1Cc1ccc(-c2ccccc2)cc1 (configuration not stated)	.	67	.	-29%	.	?
CC(C)C(=O)COc1c2occc2cc2ccc(=O)oc12	-2%	-1	?	6%	-2%	-19%
CCCCCCCCCCCCCCCC(=O)OC[C@@H](O)[C@H]1OC[C@H](O)[C@H]1O	.	.	.	4%	.	-14%
COc1cccc2c1C(=O)c1ccc3ccccc3c1C2=O	-8%	4	11%	-8%	-1%	?
CN(Cc1nccn1C)C(=O)c1cc(COc2ccc3ncccc3c2)on1	12%	-4	18%	-42%	2%	18µM*
COc1ccc(OC)c(CCNC(=O)c2ccc3c(c2)N(Cc2ccc(F)cc2)CCS3)c1	13µM*	0	15%	21µM*	6%	?
COc1cc(NC(=O)CSc2nc3c(C)ccc(C)c3cc2C)c(C(=O)O)cc1OC	-3%	14	4%	-7%	-50%	0.37µM*
CC(C)C(=O)NC(C)C(c1cccs1)N1CCN(c2ccccc2)CC1 (configuration not stated)	10%	0	-5%	?	-5%	21µM*
COc1cccc(/C=C2\SC(=S)N(CCCC(=O)Nc3cc(C)on3)C2=O)c1	10%	-13	?	-27%	2%	-6%
CN(C)C1=NCCN1CCCC1CCCCC1	?	?	1%	?	23µM*	?
CC(=O)O[C@@]1(C(C)=O)CCC2C3CC(C)C4=CC(=O)CC[C@@]4(C)C3CC[C@]21C (some centres not stated)	14%	.	.	.	0%	.
COc1ccc(C(=O)c2coc3ccc(O)c(CN4CCCC4)c23)cc1	6%	-23	-19%	?	-4%	?
O=C(O)CCNc1nc(-c2ccccc2)c2cc(Br)ccc2n1	2%	-2	4%	-2%	-11%	-11%
CN1CCN(c2ccc(S(=O)(=O)N3CCCCC3)cc2NC(=O)COc2ccc(F)cc2)CC1	24%	?	2%	?	6%	?
COc1ccc(S(=O)(=O)N(C)c2ccc(C(=O)NC3CC3)cc2)cc1	0%	-7	8%	-12%	3%	-14%
Cc1nc(NC(=O)c2ccccc2)sc1-c1csc(NCc2ccco2)n1	-4%	-16	?	23µM*	-2%	23µM*
O=C(Cc1cccc(NC(=O)C2CCCN(C(=O)C3CCCCC3)C2)c1)Nc1cccc(C(=O)N2CCCCC2)c1 (configuration not stated)	15%	-5	.	-5%	-17%[9.22 µM]	-16%
C=CCn1nc(C(=O)Nc2ccc(OC)cc2)cc1-c1sc(NC(=O)c2ccccc2)nc1C	.	-3	.	18µM*	.	?
CN(Cc1ccccc1)C(=O)[C@@H]1CCCN1C(=O)[C@@H]1CCCN1C(=O)c1ccccc1	.	-5	.	-16%	.	-17%
Cc1ccc(C(=O)OCC(=O)c2ccc(Br)cc2)cc1S(=O)(=O)N1CCOCC1	1%	17	.	-6%	-1%	-6%
COc1cccc(Nc2ncc3ncc(=O)n(CCc4ccccc4)c3n2)c1	.	.	.	-15%	.	-15%
SMILES	MCF10A rereplic	IL1B secr inh	Chronic BCR inh	TDP1 cell CPT	SW480 rerep	TDP1 cell noCPT
Cc1ccc(NC(=O)c2ccc(Cl)c(S(=O)(=O)N3CCCCC3)c2)nc1	17%	?	7%	-16%	-25%	-24%
O=C1C=C(C#Cc2ccccc2)C[C@@H](c2ccc(F)cc2)C1	.	-85*	.	4.6µM*	.	4.6µM*
O=C1/C(=C/c2ccccc2F)SC(=S)N1CCC(=O)N1CCCCC1CCO (configuration not stated)	23µM*	-99*	-10%	?	?	15µM*
CCN(CCCNC(=O)CN1N=C(c2ccccc2)CCC1=O)c1cccc(C)c1	.	.	-18%	-13%	.	-19%
Cc1cc(OC(C)C(=O)N(Cc2ccco2)Cc2ccco2)cc(C)c1Cl (configuration not stated)	.	.	.	15µM*	.	9.2µM*
Cc1ccc(S(=O)(=O)NCc2cccnc2)cc1C(=O)NC1CCCCC1	?	-11	-3%	-35%	27%	-42%
COc1ccc(Cl)cc1NC(=O)c1cc(-c2ccc3c(c2)OCO3)on1	.	.	.	-4%	.	-6%
CC(C)(C)C(=O)N1CCN(c2ccc(NC(=O)c3ccc4c(c3)OCCO4)cc2)CC1	?	-77*	3%	?	-19%	?
COc1cccc(/C=N/NC(=O)c2cnccn2)c1O	5%	76	?	?	5.2µM*	?
CCCn1c(CCC(=O)Nc2ccccc2OC)nc2cccnc21	.	.	.	-19%	.	?
CN(C)S(=O)(=O)N1CCN(c2ccc([N+](=O)[O-])c(N3CCCCC3)c2)CC1	-4%	22	-3%	-26%	-23%	10µM*
